PubChem BioAssay (NCATS)
Values joined by “and” are separate entries in the source; they are usually repeats but may differ in a detail not shown here. Equal entries are not always repeated. Inconclusive results are not listed. Active and inactive are the calls of the source. Unless noted, the call rests on the fitted dose curve; in most records, active means well fitted curve in the direction sought with a large enough effect; inconclusive means small, poorly fitted or top-dose-only effect, or another doubt; inactive means no such curve, though single readings can be large; an effect the other way counts as inactive or inconclusive.

Columns and labels:
[1] = target: Vitamin D3 receptor (Homo sapiens) (UniProt P11473); assay: qHTS assay for small molecule antagonists of vitamin D receptor signaling (AID 588541; calls by dose curve;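 further: receptor activated by calcitriol during compound treatment; series mostly up to about 77 µM; on the % scale 0 is the no-effect control and ±100 the full control effect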)
Vitamin D3 receptor (Homo sapiens), sequence (P11473 whole entry, looked up): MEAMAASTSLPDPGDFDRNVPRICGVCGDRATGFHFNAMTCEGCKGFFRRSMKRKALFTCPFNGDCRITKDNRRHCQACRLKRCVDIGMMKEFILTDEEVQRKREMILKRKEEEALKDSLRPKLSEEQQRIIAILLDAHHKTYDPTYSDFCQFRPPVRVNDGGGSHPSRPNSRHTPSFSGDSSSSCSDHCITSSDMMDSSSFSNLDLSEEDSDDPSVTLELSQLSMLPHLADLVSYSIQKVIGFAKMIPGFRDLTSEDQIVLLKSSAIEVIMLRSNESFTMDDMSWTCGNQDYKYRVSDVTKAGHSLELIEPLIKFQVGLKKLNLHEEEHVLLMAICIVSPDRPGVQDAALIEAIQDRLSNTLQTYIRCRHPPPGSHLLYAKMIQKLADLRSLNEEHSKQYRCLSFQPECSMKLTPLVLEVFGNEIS
In short: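 VDR-UAS-bla HEK293T cells (2000/well, 2% charcoal-stripped FBS) were treated with titrated compounds plus 1-alpha,25-dihydroxyvitamin D3 (50 nM or 3 nM final) for 16 h at 37 C. CCF4 beta-lactamase fluorescence was read; Hill fits gave IC50.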

[2] = target: Vitamin D3 receptor (Homo sapiens) (UniProt P11473); assay: qHTS assay for small molecule agonists of vitamin D receptor signaling (AID 588543; calls by dose curve;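 further: 0% = DMSO basal and 100% = reference agonist control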)
In short: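 Reporter cells (HEK293T, VDR-UAS-bla) were seeded in medium with 2% charcoal-stripped serum and incubated 5 h, then compounds in concentration series were added for 16 h at 37 °C. Stimulation was scaled between DMSO basal and 50 nM 1α,25-dihydroxyvitamin D3.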

[3] = target: Thyroid hormone receptor beta (Homo sapiens) (UniProt P10828); assay: qHTS assay for small molecule agonists of thyroid hormone receptor beta signaling (AID 588545; calls by dose curve)
Thyroid hormone receptor beta (Homo sapiens), sequence (P10828 whole entry, looked up): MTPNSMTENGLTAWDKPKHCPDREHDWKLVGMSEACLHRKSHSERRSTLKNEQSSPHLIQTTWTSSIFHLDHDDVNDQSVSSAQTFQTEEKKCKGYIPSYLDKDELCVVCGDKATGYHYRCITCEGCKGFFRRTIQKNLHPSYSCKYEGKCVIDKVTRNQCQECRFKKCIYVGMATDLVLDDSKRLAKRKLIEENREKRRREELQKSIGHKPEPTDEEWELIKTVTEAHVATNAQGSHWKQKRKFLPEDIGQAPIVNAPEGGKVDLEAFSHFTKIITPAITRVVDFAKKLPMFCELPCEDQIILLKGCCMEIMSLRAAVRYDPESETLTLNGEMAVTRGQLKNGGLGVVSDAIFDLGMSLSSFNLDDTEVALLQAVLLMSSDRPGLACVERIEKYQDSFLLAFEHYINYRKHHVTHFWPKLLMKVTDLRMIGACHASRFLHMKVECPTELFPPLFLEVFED
In short: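 Agonist activity was read as beta-lactamase CCF4 fluorescence (405 ex, 460/530 em), scaled between DMSO (0%) and 10 nM T3 (100%), then Hill-fitted for EC50 and efficacy. HEK 293 TR-UAS-bla cells in 2% charcoal/dextran FBS medium were exposed 18 h at 37 C.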

[4] = qHTS assay for small molecule antagonists of retinoid X receptor alpha signaling (AID 588546; active means well fitted inhibition curve with a large enough effect in the signal ratio, with a control signal flat, not every such curve was filed as active; the % refers to the signal ratio;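 further: cells stimulated with 9-cis-retinoic acid as agonist; on the % scale 0 is the no-effect control and ±100 the full control effect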); settings: HEK293T RXRa-UAS-bla, beta-lactamase ratio, antagonist mode; measured here: W530 green channel, cytotoxicity proxy
In short: (§1)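 Beta-lactamase reporter inhibition, read as CCF4 fluorescence ratio (ex 405, em 460/530 nm) after 2 h at RT. HEK293T UAS-bla cells, 2500/well, were stimulated with 9-cis-RA at 500 or 100 nM final alongside test compound for 18 h at 37 C.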

[5] = target: Retinoic acid receptor RXR-alpha (Homo sapiens) (UniProt P19793); assay: as above; settings: HEK293T RXRa-UAS-bla, beta-lactamase ratio, antagonist mode
Retinoic acid receptor RXR-alpha (Homo sapiens), sequence (P19793 whole entry, looked up): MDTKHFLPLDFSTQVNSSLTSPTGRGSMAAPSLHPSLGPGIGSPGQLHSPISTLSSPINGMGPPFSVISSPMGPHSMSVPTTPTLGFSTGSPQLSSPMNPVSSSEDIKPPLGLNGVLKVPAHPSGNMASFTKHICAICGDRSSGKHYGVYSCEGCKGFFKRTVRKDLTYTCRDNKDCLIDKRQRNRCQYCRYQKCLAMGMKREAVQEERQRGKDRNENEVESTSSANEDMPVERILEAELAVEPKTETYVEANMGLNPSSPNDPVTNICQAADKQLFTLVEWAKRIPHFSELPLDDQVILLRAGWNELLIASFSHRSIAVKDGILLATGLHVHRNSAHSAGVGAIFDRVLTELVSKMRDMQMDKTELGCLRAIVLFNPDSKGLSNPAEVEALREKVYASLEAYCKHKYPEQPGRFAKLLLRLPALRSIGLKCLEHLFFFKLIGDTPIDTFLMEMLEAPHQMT
In short: as §1

[6] = target: Thyroid hormone receptor beta (Homo sapiens) (UniProt P10828); assay: qHTS assay for small molecule antagonists of thyroid hormone receptor beta signaling (AID 588547; active means well fitted inhibition curve with a large enough effect in the signal ratio, with a control signal flat, not every such curve was filed as active; the % refers to the signal ratio;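 further: cells stimulated with 0.4 nM T3 agonist during compound exposure; series mostly up to about 77 µM; on the % scale 0 is the no-effect control and ±100 the full control effect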); settings: TR-UAS-bla HEK293, beta-lactamase ratio, antagonist mode, 18 h
In short: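 TR-UAS-bla GripTite HEK293 cells in 2% charcoal/dextran FBS medium were preincubated 4 h at 37 C, given compound (0.59 nM to 92 uM) plus 0.4 nM T3 (final) for 18 h, then CCF4 for 2 h at RT; Hill fit gave IC50.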

[7] = target: Voltage-gated inwardly rectifying potassium channel KCNH2 (Homo sapiens) (UniProt Q12809); assay: qHTS Assay for Small Molecule Inhibitors of the Human hERG Channel Activity (AID 588834);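 further: top concentration of the series differs between compounds; on the % scale 0 is the no-effect control and ±100 the full control effect; lower thallium flux fluorescence means stronger hERG block; nearly all actives have a fitted effect of over 50% in size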
In short: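 hERG-BacMam U2OS, 2000 cells/well; 0.7X FluxOR loading 1 hr RT dark; cpd ~10 min 37 °C; stim buffer; FDSS fluorescence 2 min @ 1 s; AC50 Hill fit.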

[8] = qHTS assay for small molecule disruptors of the mitochondrial membrane potential - 1 hr assay (AID 651754; calls by dose curve; further: on the % scale 0 is the no-effect control and ±100 the full control effect; nearly all actives have a fitted effect of over 35% in size)
In short: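 HepG2 cells, attached overnight, were exposed to compound for 1 hr at 37C, then stained 30 min with a potentiometric dye. Ratio of red aggregate (590nm) to green monomer (535nm) fluorescence reports membrane potential; collapse shifts signal toward green.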

[9] = qHTS assay for small molecule disruptors of the mitochondrial membrane potential - 5 hr assay (AID 651755; calls by dose curve; further: on the % scale 0 is the no-effect control and ±100 the full control effect; nearly all actives have a fitted effect of over 40% in size)
In short: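 HepG2 cells, attached overnight at 37C, were exposed to compound or DMSO for 5 hr at 37C, 5% CO2. Mito-MPS dye was then added for 30 min, and fluorescence read at 490/535 nm (monomers) and 540/590 nm (aggregates).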

[10] = qHTS assay for environmental chemicals that activate the Aryl hydrocarbon Receptor (AhR) signaling pathway (AID 651777); settings: 1A2-DRE human hepatoma cells, luciferase, 24 h; activation: stronger effect = higher value; further: % of control where 0% means no effect; nearly all actives have a fitted effect of over 15% in size
In short: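 Induction of CYP1A2 transcription through AhR is detected by luciferase in 1A2-DRE hepatoma cells. Compounds or DMSO act for 24 hr at 37 C before a 30 min One-Glo step at room temperature.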

[11] = target: Peroxisome proliferator-activated receptor alpha (Homo sapiens) (UniProt Q07869); assay: qHTS assay for small molecule agonists of the peroxisome proliferator-activated receptor alpha (PPARalpha) signaling pathway (AID 651778); settings: PathHunter PPARalpha complementation, chemiluminescence, 6 h; stronger effect = higher value; further: % of control where 0% means no effect
Peroxisome proliferator-activated receptor alpha (Homo sapiens), sequence (Q07869 whole entry, looked up): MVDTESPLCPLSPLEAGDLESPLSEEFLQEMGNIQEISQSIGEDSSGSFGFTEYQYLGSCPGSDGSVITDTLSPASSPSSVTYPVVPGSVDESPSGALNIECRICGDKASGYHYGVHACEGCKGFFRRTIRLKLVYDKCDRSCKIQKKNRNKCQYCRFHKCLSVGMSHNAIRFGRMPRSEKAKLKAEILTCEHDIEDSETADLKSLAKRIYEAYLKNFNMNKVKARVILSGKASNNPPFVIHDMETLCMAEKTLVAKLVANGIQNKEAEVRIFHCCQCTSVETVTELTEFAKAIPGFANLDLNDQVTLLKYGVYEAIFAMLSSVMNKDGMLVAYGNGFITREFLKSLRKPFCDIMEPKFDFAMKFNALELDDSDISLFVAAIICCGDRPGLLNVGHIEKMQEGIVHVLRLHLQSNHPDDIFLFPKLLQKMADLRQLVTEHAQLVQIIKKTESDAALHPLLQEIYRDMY
In short: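 Cells plated at 2,000/well and held overnight at 37 C, 5% CO2, then compound added by pin tool for 6 hr; after PathHunter detection reagent and 60 min at room temperature, chemiluminescence from enzyme complementation was read.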

[12] = target: Nuclear receptor ROR-gamma (Homo sapiens) (UniProt P51449); assay: qHTS assay for small molecule antagonists of the retinoid-related orphan receptor gamma (ROR-gamma) signaling pathway (AID 651802);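 further: luciferase reporter luminescence driven by ROR response element; series mostly up to about 92 µM; on the % scale 0 is the no-effect control and ±100 the full control effect; nearly all actives have a fitted effect of over 60% in size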
Nuclear receptor ROR-gamma (Homo sapiens), sequence (P51449 whole entry, looked up): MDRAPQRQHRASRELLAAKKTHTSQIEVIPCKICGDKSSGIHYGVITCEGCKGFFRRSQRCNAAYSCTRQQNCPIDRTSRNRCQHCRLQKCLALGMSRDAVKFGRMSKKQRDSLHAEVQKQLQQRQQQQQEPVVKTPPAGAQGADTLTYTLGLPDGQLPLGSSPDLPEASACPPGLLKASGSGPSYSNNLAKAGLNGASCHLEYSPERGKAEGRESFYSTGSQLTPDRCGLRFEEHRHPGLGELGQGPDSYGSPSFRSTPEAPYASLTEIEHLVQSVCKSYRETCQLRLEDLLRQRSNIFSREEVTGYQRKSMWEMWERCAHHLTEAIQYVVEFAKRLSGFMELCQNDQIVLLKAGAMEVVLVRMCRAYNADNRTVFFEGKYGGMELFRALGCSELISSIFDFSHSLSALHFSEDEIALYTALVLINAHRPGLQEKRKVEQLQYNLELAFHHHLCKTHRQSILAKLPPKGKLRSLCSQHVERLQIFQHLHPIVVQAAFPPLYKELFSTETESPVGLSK
In short: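 CHO cells with TET-inducible ROR-gamma and RORE-luciferase reporter, dosed then doxycycline-induced. After 16 h at 37C, One-Glo luminescence read; decreased signal indicates antagonism.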

[13] = qHTS assay for small molecule agonists of the antioxidant response element (ARE) signaling pathway measured by Nrf2-dependant transcriptional activity (AID 720636; active means well fitted curve in the direction sought with a large enough effect in the repeat runs; an effect the other way counts as inactive or inconclusive;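 further: HepG2 cells with an ARE-driven luciferase reporter; % of control where 0% means no effect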)
In short: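 We exposed ARE-luc HepG2 cells, seeded in assay medium with 1% dialyzed FBS and allowed 6 hr to adhere, to test compounds overnight (16 hr, 37 C) before measuring luciferase with ONE-Glo.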

[14] = qHTS assay for small molecule antagonists of the retinoid-related orphan receptor gamma (ROR-gamma) signaling pathway - cell viability counter screen (AID 720652; active means well fitted curve in the direction sought with a large enough effect in the repeat runs; an effect the other way counts as inactive or inconclusive;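 further: series mostly up to about 92 µM; compound exposure lasted 16 hr before ATP read; on the % scale 0 is the no-effect control and ±100 the full control effect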)
In short: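 CHO cells carrying TET-inducible ROR and RORE-luciferase reporter, plated 5 hr, then dosed with compound plus doxycycline. After 16 hr at 37 C, viability read as intracellular ATP by CellTiter-Glo luminescence.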

[15] = qHTS assay for small molecule agonists of the antioxidant response element (ARE) signaling pathway measured by Nrf2-dependant transcriptional activity - cell viability counter screen (AID 720653; active means well fitted curve in the direction sought with a large enough effect in the repeat runs; an effect the other way counts as inactive or inconclusive; further: on the % scale 0 is the no-effect control and ±100 the full control effect); settings: ARE-bla HepG2 viability, CellTiter-Glo ATP luminescence, 16 h; stronger effect = lower value
In short: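 ARE-bla HepG2 cells (2,000/well) rested 5 hrs at 37C/5% CO2, then exposed to compounds in DMSO for 16 hrs. Viability was read in the same wells as intracellular ATP by luminescence, 30 min at room temperature after reagent addition.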

[16] = qHTS assay for cell viability of HEK293 cells (AID 743288); settings: ATP luminescence (CellTiter-Glo), 18 h; max response: stronger effect = lower value; further: on the % scale 0 is the no-effect control and ±100 the full control effect; nearly all actives have a fitted effect of over 50% in size
In short: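 HEK293 parental, 2,000 cells/well; ≥5 h pre-incubation 37 C; pintool compound addition; 18 h, 37 C; CellTiter-Glo 30 min RT; luminescence read.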

[17] = qHTS assay for cell viability of the p53RE-bla HCT-116 cell line (AID 743292); further: potency means the concentration at half of the fitted maximal effect; nearly all actives have a fitted effect of over 55% in size
In short: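 In this qHTS counter-screen, metabolically competent p53RE-bla HCT-116 cells were counted via their ATP content. Compounds were applied for 16 h at 37 C and luciferase-coupled luminescence was measured.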

[18] = target: Rap guanine nucleotide exchange factor 3 (Homo sapiens) (UniProt O95398); assay: Confirmatory qHTS for agonist of cAMP-regulated guanine nucleotide exchange factor 3 (EPAC1) (AID 1645881);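 further: EPAC1 catalysed release of BODIPY-GDP from Rap1B seen as fluorescence loss; 100% = effect of cAMP agonist control; nearly all actives have a fitted effect of over 75% in size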
Rap guanine nucleotide exchange factor 3 (Homo sapiens), sequence (O95398 whole entry, looked up): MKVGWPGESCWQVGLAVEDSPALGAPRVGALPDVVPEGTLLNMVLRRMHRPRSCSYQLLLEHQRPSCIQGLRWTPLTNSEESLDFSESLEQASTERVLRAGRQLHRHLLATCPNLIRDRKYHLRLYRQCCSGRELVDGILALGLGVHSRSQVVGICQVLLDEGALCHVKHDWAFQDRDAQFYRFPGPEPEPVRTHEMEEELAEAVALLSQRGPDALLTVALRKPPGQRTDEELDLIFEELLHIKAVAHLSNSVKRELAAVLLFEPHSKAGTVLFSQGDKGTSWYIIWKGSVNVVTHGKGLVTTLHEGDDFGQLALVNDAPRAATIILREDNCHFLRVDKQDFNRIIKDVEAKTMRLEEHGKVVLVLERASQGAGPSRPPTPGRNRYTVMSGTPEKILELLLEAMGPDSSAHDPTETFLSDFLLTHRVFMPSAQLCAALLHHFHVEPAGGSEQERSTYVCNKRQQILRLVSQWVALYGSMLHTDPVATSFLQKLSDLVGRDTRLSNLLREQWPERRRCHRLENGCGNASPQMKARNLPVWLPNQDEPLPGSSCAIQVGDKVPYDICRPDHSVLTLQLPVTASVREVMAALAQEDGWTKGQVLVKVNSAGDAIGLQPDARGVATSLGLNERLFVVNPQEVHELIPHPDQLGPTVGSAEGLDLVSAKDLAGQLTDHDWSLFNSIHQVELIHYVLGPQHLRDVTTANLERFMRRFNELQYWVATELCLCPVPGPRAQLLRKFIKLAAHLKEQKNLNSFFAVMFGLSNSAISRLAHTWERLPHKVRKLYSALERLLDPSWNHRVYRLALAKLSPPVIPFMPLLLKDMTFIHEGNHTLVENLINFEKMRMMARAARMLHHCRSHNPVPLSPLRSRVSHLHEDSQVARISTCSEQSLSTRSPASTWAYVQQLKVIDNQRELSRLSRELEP

[19] = target: Rap guanine nucleotide exchange factor 4 (Homo sapiens) (UniProt Q8WZA2); assay: Confirmatory qHTS for agonist of cAMP-regulated guanine nucleotide exchange factor 4 (EPAC2) (AID 1645884);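 further: nucleotide exchange releases bodipy-GDP from Rap1 and this lowers its fluorescence; on the % scale 0 is the no-effect control and ±100 the full control effect; nearly all actives have a fitted effect of over 65% in size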
Rap guanine nucleotide exchange factor 4 (Homo sapiens), sequence (Q8WZA2 whole entry, looked up): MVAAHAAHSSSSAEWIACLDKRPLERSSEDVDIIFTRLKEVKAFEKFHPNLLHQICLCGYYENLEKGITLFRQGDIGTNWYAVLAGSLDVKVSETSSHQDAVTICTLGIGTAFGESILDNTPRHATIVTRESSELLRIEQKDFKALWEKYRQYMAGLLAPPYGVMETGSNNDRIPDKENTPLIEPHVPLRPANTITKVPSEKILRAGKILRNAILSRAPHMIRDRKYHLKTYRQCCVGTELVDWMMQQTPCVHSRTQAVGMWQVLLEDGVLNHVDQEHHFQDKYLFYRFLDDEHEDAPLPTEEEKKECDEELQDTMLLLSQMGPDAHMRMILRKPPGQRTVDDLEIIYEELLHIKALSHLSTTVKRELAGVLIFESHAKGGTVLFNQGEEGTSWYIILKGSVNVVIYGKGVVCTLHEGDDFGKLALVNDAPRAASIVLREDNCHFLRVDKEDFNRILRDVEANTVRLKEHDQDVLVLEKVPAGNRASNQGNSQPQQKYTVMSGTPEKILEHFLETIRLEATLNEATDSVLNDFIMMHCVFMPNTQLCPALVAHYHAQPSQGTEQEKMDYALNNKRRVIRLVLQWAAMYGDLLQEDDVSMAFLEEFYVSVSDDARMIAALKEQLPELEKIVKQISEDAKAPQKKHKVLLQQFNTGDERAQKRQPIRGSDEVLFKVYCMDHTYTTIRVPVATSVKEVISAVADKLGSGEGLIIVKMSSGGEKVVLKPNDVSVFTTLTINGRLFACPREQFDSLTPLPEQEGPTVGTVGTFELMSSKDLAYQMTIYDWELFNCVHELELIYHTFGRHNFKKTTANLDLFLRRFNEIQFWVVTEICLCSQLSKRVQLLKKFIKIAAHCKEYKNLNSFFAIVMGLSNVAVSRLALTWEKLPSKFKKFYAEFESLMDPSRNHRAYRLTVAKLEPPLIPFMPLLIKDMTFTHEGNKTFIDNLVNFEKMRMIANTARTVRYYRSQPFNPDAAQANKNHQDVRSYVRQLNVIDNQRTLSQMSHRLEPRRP

[20] = target: Rap guanine nucleotide exchange factor 4 (Homo sapiens) (UniProt Q8WZA2); assay: Confirmatory qHTS for antagonist of cAMP-regulated guanine nucleotide exchange factor 4 (EPAC2) (AID 1645885); further: potency means the concentration at half of the fitted maximal effect; nearly all actives have a fitted effect of over 25% in size
[21] = target: Rap guanine nucleotide exchange factor 3 (Homo sapiens) (UniProt O95398); assay: Counterscreen qHTS for antagonist of cAMP-regulated guanine nucleotide exchange factor 3 (EPAC1) (AID 1645888);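 further: fluorescence loss as bound BODIPY-GDP is released from Rap1B; % of control where 0% means no effect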
In short: (§2)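 Measured: fluorescence of BODIPY-GDP bound to Rap1B, which falls as exchange proceeds. Conditions include 50 uM competing GDP, 5 and 30 min reads, and a later cAMP challenge for antagonist detection.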

[22] = target: Rap guanine nucleotide exchange factor 3 (Homo sapiens) (UniProt O95398); assay: Counterscreen qHTS for agonist of cAMP-regulated guanine nucleotide exchange factor 3 (EPAC1) (AID 1645889); further: % of control where 0% means no effect; nearly all actives have a fitted effect of over 40% in size
In short: as §2

[23] = target: Nuclear receptor subfamily 1 group I member 2 (Rattus norvegicus) (UniProt Q9R1A7); assay: qHTS assay for small molecule activators of the rat pregnane X receptor (rPXR) signaling pathway (AID 651751; call rule not given here; further: 0% is about no effect); settings: rPXR reporter cells, luciferase (One-Glo), 24 h
Nuclear receptor subfamily 1 group I member 2 (Rattus norvegicus), sequence (Q9R1A7 whole entry, looked up): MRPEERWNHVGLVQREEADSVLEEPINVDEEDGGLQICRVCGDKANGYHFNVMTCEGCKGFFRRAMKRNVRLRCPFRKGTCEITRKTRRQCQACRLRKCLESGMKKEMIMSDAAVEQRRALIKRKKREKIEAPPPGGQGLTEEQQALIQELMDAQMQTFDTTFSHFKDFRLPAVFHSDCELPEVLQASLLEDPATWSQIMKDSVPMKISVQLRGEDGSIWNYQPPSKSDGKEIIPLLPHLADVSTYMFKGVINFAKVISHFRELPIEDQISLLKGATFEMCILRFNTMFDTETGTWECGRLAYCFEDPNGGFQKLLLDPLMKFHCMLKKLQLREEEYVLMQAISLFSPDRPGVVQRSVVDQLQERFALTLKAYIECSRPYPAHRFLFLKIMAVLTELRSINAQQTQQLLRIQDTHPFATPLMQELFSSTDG

[24] = qHTS assay for small molecule activators of the human pregnane X receptor (PXR) signaling pathway (AID 720659; call rule not given here; further: 0% is about no effect)

Clc1cc(Cl)c(-c2cc(Cl)c(Cl)cc2Cl)cc1Cl
inactive: outcome [1] | outcome [2] | outcome [3] | max response [5] 12.5% | activity change % (negative = inhibition) [6] -3% and 18.9% | Potency [7] | Potency [8] | Potency [9] | activation [10] -0.0322% and 0.521% | max response [11] -1.16% and 9.79% | Potency [12] | outcome [13] | Potency [14] | max response [15] -2.79% and -2.97% | max response [16] -28.5% and -15.8% | Potency [18] | Potency [19] | outcome [21] | Potency [22] | max response [23] 2.83% and 5.76% | outcome [24]
active: Potency [17] 44.7 µM | Potency [20] 4.78 µM
9.9%: max response [4]
